Laboratory results: the supplement of paper PMC6555819

Experiments:
Assay in all cases: PBM binding z-score (relative to random genomic background probes); higher = stronger binding; sequences stand for … in GC…GCGATTGACAGCGTAGAATGAAGG
[1] = test system: PPARg:RXRa IVT, anti-PPARg (NR concentration 270 nM, RXRa partner concentration 90 nM)
Outline: (§1)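 Ligand-free nuclear receptor dimers were applied to custom Agilent 4×180K protein-binding microarrays whose double-stranded probes carried direct-repeat seeds, single-nucleotide variants, half-site ablations and random human genomic background sequences in 34-nt variable regions. Incubation lasted 1 h. Binding z-scores were computed against the random background probes from regression-normalized fluorescence.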

[2] = test system: PPARg DBDmut:RXRa IVT, anti-PPARg (DBD mutation: PPARg1 K132A/R137A, NR concentration 270 nM, RXRa partner concentration 90 nM)
Outline: as §1

[3] = test system: PPARg DBDmut IVT, anti-PPARg (DBD mutation: PPARg1 K132A/R137A, NR concentration 270 nM)
Outline: as §1

[4] = test system: PPARg homodimer (NR concentration 180 nM)
Outline: as §1

[5] = test system: PXR:RXRa (NR concentration 270 nM, RXRa partner concentration 90 nM)
Outline: as §1

[6] = test system: PXR homodimer (NR concentration 270 nM)
Outline: as §1

[7] = test system: RARa:RXR (NR concentration 270 nM, RXRa partner concentration 90 nM)
Outline: as §1

[8] = test system: RARa homodimer (NR concentration 270 nM)
Outline: as §1

[9] = test system: RARb:RXRa (NR concentration 270 nM, RXRa partner concentration 90 nM)
Outline: as §1

[10] = test system: RARb homodimer (NR concentration 270 nM)
Outline: as §1

Sequence | PBM binding z-score [1] | PBM binding z-score [2] | PBM binding z-score [3] | PBM binding z-score [4] | PBM binding z-score [5] | PBM binding z-score [6] | PBM binding z-score [7] | PBM binding z-score [8] | PBM binding z-score [9] | PBM binding z-score [10]
TAGCCTAGGTCACATCGGGCCAGTATACGCTATA | 3.51 | 0.246 | -0.263 | 0.979 | 2.26 | -0.395 | 2.25 | -0.254 | 3.84 | 2.63
CCTACTGGACCAAGGTCATTGATCAGTCAAAGCA | 2.23 | 0.0744 | 0.144 | 2.59 | 3.88 | 1.96 | 3.91 | 0.91 | 3.23 | 3.4
ACTCGGTGGACAAAGGTCAGAGCTACGCCAGTGA | 3.04 | -0.478 | -0.742 | 2 | 3.37 | -0.0874 | 4.02 | 0.366 | 3.96 | 4.06
CCTTACGGGTCACGAGGTTGTAGCACGACGAGCG | 4.99 | 1.56 | -0.374 | 3.19 | 3.92 | -0.0862 | 5.55 | 0.412 | 4.42 | 3.53
CCTACTGGTCCAAGGTCATTGATCAGTCAAAGCA | 1.68 | -0.223 | -0.605 | 3.61 | 4.18 | 2.61 | 4.13 | 1.23 | 3.33 | 3.76
AATACAAGGTCATCGTAGGCCAGAGTACGCACAG | 4.7 | 0.979 | 1.37 | 2.81 | 4.87 | 2.13 | 4.63 | 1.33 | 5.15 | 4.19
CGTCCAAGGTCGAAGGTCAGTGAAGAGATGACGG | 2.36 | -0.273 | -0.43 | 1.19 | 3.61 | 0.105 | 5.45 | 0.117 | 3.98 | 3.62
TCTGCTAGGTCAACGATGGTCAGTTAATCTGCTA | 4.08 | 0.247 | 0.848 | 1.07 | 1.88 | -0.482 | 2.17 | -0.966 | 4.04 | 3.26
ATATGTAGTTTATCGGGTCATTCAGTTTGCGCAT | 3.77 | 1.29 | 1.84 | 1.72 | 3.46 | 7.31 | 3.03 | 1.18 | 2.26 | 2.91
CGTCAAAGATCAAGGTAACGTAACAGAAAGCAGC | 0.642 | 0.647 | 0.471 | 0.374 | 0.00649 | -0.253 | 0.485 | 0.251 | 0.252 | -0.124
CGAACTAGGTCGAGGACAGTGAATCTCCGCACGC | 5 | 0.082 | -0.0951 | -0.11 | -0.012 | -0.207 | 0.419 | -0.18 | 1.64 | 1.18
AATACGGGGTCACTAGGCCAGAGTAGGTACGAAT | 7.02 | 1.49 | 1.57 | 2.6 | 5.78 | 1.06 | 6.3 | 1.34 | 5.12 | 4.41
GCTGCTAGGTCAACTGATGGTCACCTAAAGCTCG | 4.59 | -0.0462 | -0.599 | 1.66 | 2.06 | -0.358 | 3.26 | 0.182 | 4.24 | 3.93
TACCCTAGGTCATTGGGCCAGTATAGTACGCATC | 4.36 | 0.464 | 0.484 | 1.89 | 1.94 | 0.578 | 2.56 | 0.228 | 3.87 | 3.25
ATCTCTAGGTTAAGATAGTTCAGTGAATGCAAAT | 3.25 | 1.33 | 1.32 | 1.36 | 3.05 | 0.756 | 1.53 | 2.08 | 2.01 | 1.9
CCTACTGGGCCAAAGGTGATTGATTCCAATGCTC | 5.36 | 0.238 | 0.204 | 0.439 | 0.0253 | -0.311 | 0.327 | -0.309 | 0.815 | 0.601
TAGCCTAGGTCGTTCAGGGGCCAGTATAGAAAGC | 0.847 | -0.279 | -0.473 | 0.19 | 0.589 | -0.665 | 1.18 | -0.836 | 1.63 | 1.63
TCTAGTTGGTCACGGAGGACACACACGACGGGTA | 2.32 | 1.35 | 1.02 | 0.981 | 0.558 | 0.193 | 0.682 | 0.611 | 2.19 | 2.13
ATATGTAGGTTAGCTGGGGTCATTCACACTAGGC | 6.11 | 2.75 | 2.29 | 3.1 | 6.36 | 4.2 | 5.41 | 1.89 | 2.85 | 3.87
TCGCCTAGGTCATGGGCCAGTATACCACGCGAAC | 2.65 | 0.306 | -0.587 | 1.21 | 1.7 | -0.2 | 2.97 | -0.243 | 3.97 | 3.12
CGTCCAAAGTCAAAGGTCAGTGAAGAGATGACGG | 2.41 | 0.349 | 0.905 | 3.27 | 3.97 | 0.811 | 5.61 | 1.11 | 4.53 | 4.29
CCTACTGGGCCACTAAAGGTCATTGATTCAGTGA | 5.37 | 0.801 | 0.225 | 3.43 | 5.12 | 1.79 | 5.18 | 1.26 | 3.89 | 4.55
CGAACTAGGTCACCCAGGACAGTGAATACATTGA | 8.55 | 3.12 | 2.38 | 2.12 | 1.88 | 1.13 | 2.54 | 1.21 | 4.25 | 3.34
TATCAAAGTTCAAAGGTAACGTAAGTATCCACAC | 2.37 | 1.61 | 1.66 | 2.55 | 5.83 | 4.87 | 6.67 | 2.48 | 5.07 | 3.91
